# Data taken from the supplement of paper PMC3334620.
# In all, about 33,000 sequences were measured (“E-score (-0.5 to 0.5)”: median about -0.016, highest 2% from about 0.31 on). Only a selection was taken, and the highest values are over-represented in it overall.
# Target: Cst6 (UniProt P40535)
# Test: PBM E-score (8-mer binding enrichment) (E-score (-0.5 to 0.5)); higher = stronger / more preferred TF binding
# Settings: protein concentration: 200 nM; construct: GST-DNA-binding domain
# Summary of the method: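 Universal all-10-mer Agilent arrays, fresh or stripped once, were converted to double-stranded form by primer extension. GST-tagged yeast transcription factors from PURExpress in vitro transcription/translation, full-length or DNA-binding domain only, were applied at about 100-200 nM and detected with fluorescent anti-GST. After masliner normalisation, the Universal PBM Analysis Suite scored each ungapped eight-base word together with its reverse complement by E-score.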
# Sequence of UniProt P40535 (P40535 whole entry): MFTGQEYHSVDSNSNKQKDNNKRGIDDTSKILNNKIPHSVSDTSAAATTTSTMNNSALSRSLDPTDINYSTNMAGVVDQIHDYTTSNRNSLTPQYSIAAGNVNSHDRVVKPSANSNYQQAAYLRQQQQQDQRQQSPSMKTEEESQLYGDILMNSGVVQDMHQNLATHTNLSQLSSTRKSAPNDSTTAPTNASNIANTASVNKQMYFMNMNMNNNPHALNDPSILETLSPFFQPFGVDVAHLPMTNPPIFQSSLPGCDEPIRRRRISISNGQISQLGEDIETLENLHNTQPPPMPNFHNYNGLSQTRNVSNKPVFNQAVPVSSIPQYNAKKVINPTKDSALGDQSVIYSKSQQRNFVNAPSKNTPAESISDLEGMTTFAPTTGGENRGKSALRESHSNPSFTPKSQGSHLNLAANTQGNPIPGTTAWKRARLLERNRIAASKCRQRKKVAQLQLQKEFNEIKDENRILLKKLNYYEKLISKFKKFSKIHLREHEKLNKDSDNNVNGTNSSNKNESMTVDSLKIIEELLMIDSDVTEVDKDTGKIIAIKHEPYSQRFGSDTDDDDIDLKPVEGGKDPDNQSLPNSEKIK
row,Sequence,PBM E-score
1,ACGTCAGA,0.464
2,AGGTATAC,0.0822
3,CCGTCATA,0.363
4,ACTCAAAC,0.158
5,CATTTAAA,0.279
6,CTTATGAC,0.368
7,ATCATGAG,0.146
8,ACTATATC,0.128
9,ATACATCA,0.398
10,CCGGTGAA,0.0804
11,CGGTCCGC,-0.198
12,CTTGCGTC,0.249
13,AGTATATA,0.348
14,AATCATGT,0.139
15,AGGGACGA,0.0201
16,AAAGATAG,-0.026
17,GATACGTA,0.332
18,CACAACCA,0.124
19,AACAAATT,0.32
20,GACGGCAC,0.23
21,CACAATCA,0.17
22,ACTCCGCG,-0.0486
23,AGTCACCA,0.0433

row,Sequence,PBM E-score
1,CGTCAGAG,0.365
2,CTGACGGA,0.165
3,CAATTAGG,0.0223
4,GGGCTGTA,-0.256
5,AAAGCGCC,0.113
6,GTTTGGTA,0.213
7,AAATGACC,0.102
8,ATAAATTA,0.373
9,CGACGCCA,0.00886
10,GGTACACC,-0.287
11,CTCTCGCC,-0.249
12,AGAGAAAC,0.0803
13,CTAACAGC,-0.00671
14,GCGCGTCC,-0.198
15,CGCCGTGC,0.344
16,ATCTATCA,0.128
17,ATGATGAA,0.367
18,CTATGGCC,-0.271
19,ATTCTGAC,0.181
20,TCGTAACA,0.129
21,CTGACGTA,0.489
22,CTGATGTC,0.287
23,GCTTTAAC,0.135

row,Sequence,PBM E-score
1,CATCTGAA,0.037
2,GACGCCGC,0.271
3,AATGAAAT,0.37
4,ACCCACGT,0.0287
5,ATTACCTG,0.14
6,ACCCGACT,-0.16
7,GTGCGTGA,0.136
8,CGGTCACC,0.0497
9,GTAGCGAC,-0.304
10,GCGACGTA,0.219
11,CGTCATTA,0.477
12,CATGATAC,0.251
13,GACGTACC,0.349
14,GTACGTCA,0.49
15,CAGCTCTC,-0.172
16,CTCATCCA,0.0578
17,GCGGCGTA,0.23
18,CAGCCCAG,-0.383
19,GATGACGA,0.463
20,CCGTAAGC,-0.0303
21,CCAGGCTC,-0.28
22,CACCTGGA,-0.135
23,AATAATCA,0.209

row,Sequence,PBM E-score
1,AGCAAGCA,-0.252
2,CATAATAG,0.202
3,AGTGACTC,0.0809
4,AAAATGAC,0.327
5,CATAAGCA,-0.0945
6,AAGTCACT,0.141
7,GCGCCGCA,0.38
8,CGTCAACC,0.377
9,CAATGATC,0.095
10,TCGAAGCA,-0.0376
11,CCGGATCC,-0.199
12,ACGTAAAT,0.385
13,CGACCCCG,-0.235
14,AATTATCG,0.316
15,CGTCAGAA,0.286
16,CCGCAGGA,-0.234
17,CTAATCTA,-0.0326
18,ACTACCGC,-0.0306
19,GTTTTAAA,0.196
20,AAACGTTG,-0.106
21,CTCATGAG,0.079
22,CCACGTCA,0.472
23,CTCAAAAC,0.175

row,Sequence,PBM E-score
1,GTAAGTCA,0.132
2,GTCTCTTA,-0.00905
3,GGGATGAC,0.221
4,GCGTCAAA,0.151
5,ATGACGAA,0.472
6,AGACGTAC,-0.0375
7,AACACAAA,0.0222
8,CATTGCCC,-0.241
9,CACAGTGC,-0.024
10,TAACTACA,0.0421
11,ATTTCAGC,0.00693
12,CAAAAAAC,0.201
13,GGGAAAAC,-0.0343
14,CACCCCGG,-0.19
15,ATCACGTC,0.286
16,AATTGCGA,-0.111
17,CATTGACC,0.149
18,GATGAGAC,0.0611
19,CTGACGTC,0.482
20,ATGACAAC,0.302
